# Compounds with a hit are over-represented: about 0.68% of the library has one in this group of screens.
# RN4220 kill = kills Staphylococcus aureus RN4220. S. aureus RN4220 growth, OD600, 16 h. inhibition, % (test concentration not listed). 330,000 tested, 0.33% active. AID 1259311; in the data active = inhibition above about 85%;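 note: plate controls were untreated cells for no effect and reference antibiotic for full effect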
# Mtb hypoxia inh = reduces hypoxia-regulated biosensor signal in M. tuberculosis; M. tuberculosis hypoxia-regulated fluorescent reporter, fluorescence; fluorescence inhibition, % (concentration not given with the values); 300,000 tested, 0.1% active; AID 1159583; in the data active = fluorescence inhibition mostly above about 23%, no sharp cut-off; inactive = mostly below about 17%
# Sa ugtP lethal = growth inhibition of S. aureus ugtP deletion strain. S. aureus RN4220 ugtP deletion, OD600 growth, 16 h. growth inhibition, % (no concentration beside the values). 330,000 tested, 0.54% active. AID 1259309; in the data active = growth inhibition above about 68%;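 note: plate controls were untreated wells for no effect and antibiotic for full effect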
# * marks the source's active call; other numbers are inactive results; nt = no result shown.
SMILES,RN4220 kill,Mtb hypoxia inh,Sa ugtP lethal
C/C(=C1/SC(N2CCCC2)=NC1=O)c1ccc(Br)cc1,-5,76*,-13
O=C(Nc1nnc(-c2cccs2)o1)c1cccc(F)c1,28,-1,18
O=C(CCc1ccccc1)NC(c1cccs1)c1cc(Cl)c2cccnc2c1O (stereo not given),76,14,16
O=C(c1ccc(CS(=O)Cc2ccc(Cl)cc2)o1)N1CCN(c2cccc(Cl)c2)CC1 (stereo not given),-8,0,93*
CCCCCCC1C(=NNC(=O)c2ccccc2)CCC1C(=O)OC (stereo not given),2,-7,-2
C[C@]12CC[C@H](O)CC1=CCC1C2CC[C@@]2(C)C1CC[C@@H]2OCc1ccccc1 (stereo not given in full),-2,15,11
O=c1[nH]sc2cc(F)ccc12,98*,4,87*
O=C(NN=Cc1ccc([N+](=O)[O-])o1)c1cc2ccccc2o1,24,nt,31
CCCCC1CNC(=O)C(=O)N1CCc1cc(C(F)(F)F)cc(C(F)(F)F)c1 (stereo not given),1,-4,-4
CCC(C(=O)C(C)C(O)C(C)CCc1ccc(C)c(O)c1C(=O)O)C1O[C@](CC)(C2CC[C@](O)(CC)C(C)O2)CC1C (stereo not given in full),99*,17,90*
O=C(Nc1cc([N+](=O)[O-])ccc1Cl)C(Sc1ccccc1)c1ccccc1 (stereo not given),-6,-7,-15
Cc1ccc(O)c(C(=O)CC(=O)c2ccc(C(C)(C)C)cc2)c1,99*,-2,100*
CC(=O)NC(c1cccs1)c1cc([N+](=O)[O-])c2cccnc2c1O (stereo not given),53,16,39
CC(=O)NC1=NC(=O)C(=Cc2cc(C)n(-c3cccc(C(=O)O)c3)c2C)S1,3,10,4
COC(=O)Cc1csc(Nc2ccccc2)n1,3,7,3
CCCNC(=O)N1C2CCC1C(C(=O)OC)=C(c1cc3ccccc3s1)C2 (stereo not given),3,20,5
CC(Sc1nnnn1-c1cccc(F)c1)C(=O)NC1CCCC1 (stereo not given),-7,-8,-10
CCOC1OC(C(=O)NCc2nc3ccccc3[nH]2)=CC(C)C1CCCO (stereo not given),6,8,0
CCC(C)C1COCCS(=O)(=O)N1Cc1ccc(Cl)cc1Cl (stereo not given),4,5,-21
CCn1nc(C)cc1C(=O)Sc1cccc(Br)c1,11,-4,70
Cc1ccc(S(=O)(=O)N2C(=O)/C(=C3\SC(=S)NC3=O)c3ccccc32)cc1,4,4,6
O=C(COC(=O)c1cc2ccccc2cc1O)c1ccccc1,1,1,-1
Oc1ccccc1C=NNc1nn[nH]n1,4,2,7
CC(C)CC(NC(=O)c1nc[nH]c1C(=O)N1CCC(C)CC1)C(=O)OC(C)(C)C (stereo not given),4,16,0
O=C(COc1ccc(F)cc1)NN1C(=O)CSC1=S,1,-1,9
SMILES,RN4220 kill,Mtb hypoxia inh,Sa ugtP lethal
Cc1nc(-c2cccc(NS(=O)(=O)c3ccccc3)c2)cs1,6,nt,25
O=C(CSc1ccccc1Cl)N1CCC(c2nc3ccccc3s2)CC1,96*,nt,97*
COc1cc(Cl)c(C)cc1NC(=O)CSc1cc(Cl)ccc1Cl,1,2,95*
CN(C)S(=O)(=O)c1cccc(NC(=S)Nc2cc(Cl)cc(Cl)c2)c1,100*,9,100*
COc1ccc2c(c1)C1C(CO2)C(c2ccccc2)[C@]2(C)C(=O)NC(C)C(=O)N12 (stereo not given in full),2,0,-5
COc1cc(C2OCC3C(c4ccc(O)c(OC)c4)OCC23)ccc1O (stereo not given),7,14,5
Cc1ccc(NC(=O)c2ccc(Cl)c(S(=O)(=O)NCc3ccco3)c2)c(O)c1,4,-7,-3
CC(C)CN1CCC(=O)N(C(CO)Cc2ccccc2)CC1 (stereo not given),6,8,-1
Cc1cc(C(=O)c2cnc(N=CN(C)C)s2)cc(C)c1O,0,4,-2
O=C(NN=Cc1cc([N+](=O)[O-])ccc1O)c1ccc2c(c1)OCCO2,90*,6,68
O=C(Nc1nc2ccc(SC(F)F)cc2s1)c1ccc(NS(=O)(=O)c2ccc(F)c(F)c2)cc1,100*,3,100*
Clc1ccc(-c2nnnn2-c2ccc(Cl)cc2)cc1,3,7,-4
O=c1c2ccccc2oc2cc(-c3ccc4cc[nH]c4c3)ccc12,4,19,2
Cc1[nH]n(-c2ccccc2)c(=O)c1C=NNC(=O)c1ccccc1F,12,-9,-8
COc1c(F)c(F)cc2c(=O)c(C(=O)O)cn(C3CC3)c12,56,11,76
Cc1ccccc1-c1n[nH]c(=S)n1N=Cc1c(C)nn(-c2ccccc2)c1C,4,1,13
O=C(CNC(=O)c1ccco1)OC(C(=O)c1ccccc1)c1ccccc1 (stereo not given),-1,nt,4
CCN(CC)C(=O)CSc1nnc(COc2ccc(OC)cc2)n1N,13,4,-69
COc1ccc2c(c1)-c1c(sn(-c3ccccc3)c1=S)C(C)(C)N2,12,8,81
Cc1cc(C(=O)NN=Cc2cc([N+](=O)[O-])ccc2O)c2ccccc2n1,84,-5,66
COc1ccc(S(=O)(=O)Nc2ccc3c(c2)C(=O)N(C(C)CO)CC(C)C(CN(C)C(=O)Nc2ccc(C(F)(F)F)cc2)O3)cc1 (stereo not given),1,11,3
Cc1ccc2nc(-c3cccc(NS(C)(=O)=O)c3)cc(-c3ccccc3)c2c1,-4,5,94*
COc1cc(OC)cc(C(=O)NN=Cc2ccc(OC)c(COc3ccc4ccccc4c3)c2)c1,-8,nt,6
COc1ccc2sc(-c3ccc(N(C)C)cc3)c(C#CC(C)(C)O)c2c1,4,2,4
S=C(NCCc1ccc(Cl)cc1)Nc1ccc(Cl)cc1Cl,100*,2,99*
SMILES,RN4220 kill,Mtb hypoxia inh,Sa ugtP lethal
Cc1nnc(SCC(=O)NC2CC2)s1,-1,8,3
CC(=O)OCC1=C(C(=O)O)N2C(=O)C(NC(=O)CCn3nc(C(F)(F)F)c(Br)c3C3CC3)C2SC1 (stereo not given),100*,nt,100*
CCCCCCCCCCSc1n[nH]c(N)n1,16,10,84*
CCCCCCc1nnc(NC(=O)OCC)s1,3,45*,2
CC1CN=C(N(C(=O)Nc2ccccc2)C(C)C)S1 (stereo not given),1,8,12
CCN(CCNS(=O)(=O)c1ccc2[nH]c(=O)sc2c1)c1ccccc1,-14,6,99*

# Compound activity: PubChem BioAssay, ICCB-Longwood Screening Facility, Harvard Medical School
